TIM10 inh: growth inhibitors of TIM10 yeast strain; S. cerevisiae TIM10 strain growth, BacTiter-Glo luminescence, 24 h; inhibition, % at 10 µM; actives 1.4% (n = 330,000); AID 463195;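 active = inhibition of 40% or more at the single tested concentration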;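 note: wild-type TIM10 isogenic control strain grown at permissive 25 °C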
NLRP3 yeast inh: inhibitors of NALP3 inflammasome in yeast | Yeast reconstituted NLRP3/ASC/caspase-1, beta-gal luminescence, 24 h | inhibition, % at 10 µM | actives 0.39% (n = 330,000);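 active = inhibition of 50% or more; inactive = inhibition below 50%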;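 note: plate controls were induced DMSO wells for no effect and uninduced yeast grown without galactose for full effect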
tim23-1 inh: growth inhibitors of tim23-1 mutant yeast | AID 463212 | inhibition, % at 20 µM | S. cerevisiae tim23-1 growth, BacTiter-Glo luminescence, 24 h | actives 1.3% (n = 330,000);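 active = growth inhibition of the mutant yeast at or above 50%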;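 note: temperature-sensitive mutant grown at 25 °C; plate controls were DMSO-treated mutant yeast for no effect and medium wells lacking yeast for full effect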
tim10-1 inh: tim10-1 yeast growth inhibition. S. cerevisiae tim10-1 ts strain growth, BacTiter-Glo, 24 h. inhibition, % at 20 µM. actives 2.2% (n = 330,000);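 active = inhibition of at least 40%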;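 note: mutant grown at 25 °C; 0% = DMSO wells with yeast and 100% = wells holding no yeast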
NALP1 yeast inh: inhibitors of NALP1 inflammasome in yeast. S. cerevisiae NALP1/ASC/caspase-1 growth, X-gal OD620, 72 h. inhibition, % at 10 µM. actives 0.61% (n = 280,000). AID 2071; in the data active = inhibition mostly above about 24%, no sharp cut-off; inactive = mostly below about 32%
tim10 confirm: TIM10 yeast growth inhibition, confirmed | shares compounds with TIM10 inh | S. cerevisiae tim10 strain growth, BacTiter-Glo luminescence, 24 h | inhibition, % at 10 µM | actives 63% (n = 4,600);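 active = inhibition of yeast growth at or above a set limit in either of two replicates at 10 µM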;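 note: this counterscreen used the strain with wild-type TIM10; 0% = yeast with DMSO and 100% = medium wells lacking yeast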
tim23-1 conf: tim23-1 yeast growth inhibition, confirmed | shares compounds with tim23-1 inh | S. cerevisiae tim23-1 growth, BacTiter-Glo luminescence, 24 h | inhibition, % at 20 µM | actives 83% (n = 4,400);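 active = inhibition above about 39% in either of two replicate wells at 20 µM, limit read from the data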;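 note: temperature-sensitive tim23-1 mutant grown at 25 °C; 0% = DMSO wells with yeast and 100% = medium wells without yeast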
The depositor's hits bear a star; · = no result given. An excerpt weighted towards active compounds, which were near 4% of everything screened.

SMILES	TIM10 inh	NLRP3 yeast inh	tim23-1 inh	tim10-1 inh	NALP1 yeast inh	tim10 confirm	tim23-1 conf
CCOC(=O)C1=NN(C(=O)COc2ccccc2)C(O)(c2ccc(Cl)cc2)C1 (stereo not drawn)	31	16	42	27	-1	·	·
O=C(Nc1ccccn1)c1ccc2c(c1)S(=O)(=O)c1ccccc1C2=O	8	11	8	0	26	·	·
O=C(CNC(=O)C12CC3CC(CC(C3)C1)C2)Nc1ncccc1O	-1	2	14	10	·	·	·
Oc1ccc2ccccc2c1CNc1ccc(Br)cc1	31	-2	25	16	22	·	·
NNC(=O)c1cc2cc(OC(F)(F)F)ccc2[nH]1	50*	8	58*	29	-1	40*	50*
O=C(CCN1CCOCC1)N/N=C/c1cc(Br)cc(Br)c1O	58*	32	63*	37	5	50*	62*
O=C1NC(=Nc2ccccc2)S/C1=C/c1cccs1	49*	44	62*	26	7	32*	72*
CCCC(=O)NC(=S)Nc1cccc(NC(=O)c2ccccc2Cl)c1	45*	-2	53*	36	4	39*	44*
O=C(N/C(=C\c1cn(-c2ccccc2)nc1-c1ccccc1)C(=O)N1CCOCC1)c1ccccc1	-17	11	-15	15	28	·	·
Cc1csc(=O)n1CC(=O)OCc1nnc(-c2ccccc2)o1	-1	16	3	-6	·	·	·
CN(CC(=O)Nc1ccc(Cl)cc1)C(=O)Cc1c(F)cccc1Cl	5	2	17	10	-4	·	·
Nc1ccc(S(=O)(=O)NC2(C(F)(F)F)NC(=O)N(Cc3ccccc3)C2=O)cc1 (stereo not drawn)	-9	25	14	4	5	·	·
CCN(CC)C1CCCCC1NS(=O)(=O)c1ccc(Cl)cc1 (stereo not drawn)	-3	8	-2	6	9	·	·
CN(C)CC/C=C1\c2ccccc2Sc2ccc(Cl)cc21	16	29	-10	39	32	·	·
O=[N+]([O-])/C=C/c1c(OCc2ccccc2)ccc2ccccc12	73*	9	61*	34	1	6	47*
O=C(Nc1nccs1)c1cc2c(s1)CCCCC2	46*	-22	58*	37	10	59*	65*
CC/C(=N\NC(=O)C1CCCC1)c1cccc(Br)c1	7	6	25	11	-9	·	·
O=C(CNC(=S)NC(=O)c1cccs1)c1ccccc1	44*	16	63*	37	15	-21	67*
Cc1ccc(CN(C)C(=O)c2cc(COc3cccc(C(F)(F)F)c3)on2)o1	12	23	24	25	32	·	·
O=C(Nc1nc2ccccc2s1)C1c2ccccc2Oc2ccccc21	45*	20	51*	36	45	46*	58*
CCc1ccc(-c2cc(C(=O)N3N=C(C(F)F)CC3(O)C(F)F)c3ccccc3n2)cc1 (stereo not drawn)	48*	-18	54*	40	0	26	29
Cc1cccc(N2CCN(S(=O)(=O)c3ccc4c(c3)NC(=O)CS4)CC2)c1C	40*	15	63*	39	16	36*	28
Cc1ccc(SCCC(=O)N(C)CC(=O)Nc2c(C)cccc2C)cc1	13	-17	22	22	0	·	·
COc1cc(OC)cc(C(=O)Nc2cccc(NC(C)=O)c2)c1	-12	10	7	-2	-17	·	·
Oc1ccc(Cl)cc1-c1cc(-c2ccco2)[nH]n1	49*	10	72*	38	19	38*	15
SMILES	TIM10 inh	NLRP3 yeast inh	tim23-1 inh	tim10-1 inh	NALP1 yeast inh	tim10 confirm	tim23-1 conf
COc1ccc(-n2c(C)nc3cc(C(=O)NCc4ccc5c(c4)OCO5)ccc32)cc1	12	4	28	18	25	·	·
C=C1c2cccc(C(F)(F)F)c2O[C@H](C(=O)OCC)[C@H]1OC	8	·	32	5	·	·	·
CCNC(=S)NNC(=O)c1cccn(Cc2ccc(Cl)cc2Cl)c1=O	-8	8	4	31	0	·	·
CC(Oc1cccc(Cl)c1)C(=O)Nc1cc(Cl)ccc1N1CCOCC1 (stereo not drawn)	15	9	33	18	·	·	·
O=C(COC(=O)C1CC1)NC(=O)c1ccccc1	9	9	-8	-16	·	·	·
O=C(CSc1ccc(-c2ccccc2)nn1)Nc1ccc2c(c1)OCCO2	56*	24	55*	36	34	58*	79*
CC(NC(=S)Nc1cccc(C(F)(F)F)c1)C(C)(C)C (stereo not drawn)	45*	-1	34	36	5	26	·
Cc1ccc(S(=O)(=O)N(C)C)cc1NS(=O)(=O)c1ccc(Cl)s1	5	-13	5	3	18	·	·
Cc1cc(-c2ccccc2)nc(N/N=C/c2cccnc2)n1	20	13	7	6	-3	·	·
N#CC1(c2nc3ccccc3[nH]2)CC1c1ccc2c(c1)OCO2 (stereo not drawn)	56*	15	56*	33	0	32*	72*
Nc1c(C(=O)Nc2ccccc2)sc2nc(-c3ccco3)ccc12	67*	15	64*	36	1	63*	85*
O=c1c2c3c(sc2ncn1/N=C/c1ccc(Br)o1)CCCC3	44*	9	51*	37	-3	46*	54*
COc1ccc(NC(=O)CSc2nc(C)cc(C)n2)cc1	0	9	3	-3	-6	·	·
Cn1c(CSc2nc3ccccc3s2)nc2ccccc21	46*	36	58*	38	39	43*	65*
COCCC(=O)NC1CCCc2c1cnn2-c1cccc(C)c1C (stereo not drawn)	-1	-2	6	15	-4	·	·
N/C(CC1CC1(Cl)Cl)=N\OC(=O)c1ccccc1 (stereo not drawn)	52*	4	80*	35	-6	66*	73*
O=C(COC(=O)c1cc2ccccc2o1)NCc1ccco1	5	14	-9	8	·	·	·
COc1ccccc1N/C(=N/S(=O)(=O)c1ccc(C)cc1)c1ccccc1	28	3	27	31	17	·	·
COc1ccc(C/C(N)=N/OC(=O)CCc2ccccc2)cc1	71*	18	72*	23	18	83*	78*
O=c1ccc2ccc(OCCOc3cccc(Cl)c3)cc2o1	20	28	41	28	23	·	·
CCCOc1ccc(CSc2nc3ccccc3[nH]2)cc1	47*	15	64*	23	7	36*	49*
CC(CCCN(C)C)C(Cc1ccccc1)c1ccccc1 (stereo not drawn)	20	25	21	9	·	·	·
Cc1ccc(-n2sc3ccccc3c2=O)cc1	65*	-10	59*	36	15	1	56*
